Reference: PubChem BioAssay (Tox21)
Inconclusive results are not listed. Values without a mark were called inactive. Calls follow the shape of the dose curve; as a rule, active = well fitted inhibition curve with a large enough effect in the signal ratio in the repeat runs, with a control signal flat; inconclusive = weak or mixed curves, or effect the other way; inactive = flat fitted curve, though single readings scatter; the % refers to the signal ratio.

molecular target: D(2) dopamine receptor (Homo sapiens) (UniProt P14416); test: Dopamine D2 receptor (DRD2) small molecule antagonists, cell-based qHTS assay (AID 1963595); details: HEK293-DRD2 cAMP HTRF antagonist mode; series mostly up to 92.4 µM; activity change, negative = inhibition: at the top concentration
Excerpt: National Center for Advancing Translational Sciences [NCATS]
Division of Preclinical Innovation [DPI]
U.S. Environmental Protection Agency [EPA]
National Institutes of Environmental Health Sciences [NIEHS]
National Toxicology Program [NTP]
U.S. Food and Drug Administration [FDA]
DRD2 is the D2 subtype of the dopamine receptor, which is coupled to Gi subtype of G protein-coupled receptor. This G protein-coupled receptor inhibits adenylyl cyclase activity. The DRD2-HEK293 cell line stably expressing D2 dopamine receptor can be used for screening agonists and antagonists of interactions between D2 and its ligands. The Hek293-DRD2 cAMP assay is based on HTRF technology. It measures changes of cAMP accumulation in response to Gi coupled GPCR activation or inhibition.
Tox21 Assay Protocol Summary:
DRD2-Hek293 cells were dispensed at 600 cells/3uL/well in 1536-well white plates using a Multidrop Dispenser. After the assay plates were incubated at a 37 C/5% CO2 incubator for 24 h, 1 uL of Ro20-1724 at final concentration of 0.1 mM was transferred to the assay plate by a Flying Reagent Dispenser. Following Ro20-1724 addition, 23 nL of compound dissolved in DMSO, positive controls or DMSO only was added to the assay plates via Wako pintool station. The assay plates were incubated at room temperature for 10 min. Next, 1 uL of mixture of NKH477 (final concentration at 200 nM) and quinpirole (final concentration at 12 nM) was added into the plates. After the assay plates were incubated at room temperature for an additional 30 min, 2.5 ul/well of cAMP-d2 and 2.5 ul/well of anti-cAMP-cryptate were added respectively into the assay plates using a Flying Reagent Dispenser. The plates were incubated at room temperature for 1 h. The fluorescence intensity in the plates was measured at 340 nm excitation and 665 & 620 nm emission by an Envision plate reader.
% is scaled to controls: 0 for no effect and ±100 for the full control effect.

Sequence of D(2) dopamine receptor (Homo sapiens) (P14416 whole entry, looked up): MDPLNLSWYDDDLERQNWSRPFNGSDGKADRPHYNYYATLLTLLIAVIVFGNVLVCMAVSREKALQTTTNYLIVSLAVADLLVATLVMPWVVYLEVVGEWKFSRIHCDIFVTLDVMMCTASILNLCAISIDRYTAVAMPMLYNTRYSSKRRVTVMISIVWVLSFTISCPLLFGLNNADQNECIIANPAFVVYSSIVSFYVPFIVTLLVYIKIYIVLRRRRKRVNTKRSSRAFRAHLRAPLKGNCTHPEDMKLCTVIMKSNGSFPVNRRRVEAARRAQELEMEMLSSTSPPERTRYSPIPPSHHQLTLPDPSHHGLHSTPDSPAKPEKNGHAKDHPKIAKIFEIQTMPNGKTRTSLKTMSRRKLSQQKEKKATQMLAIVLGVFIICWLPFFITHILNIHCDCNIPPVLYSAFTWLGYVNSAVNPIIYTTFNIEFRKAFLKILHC

SMILES	activity change, negative = inhibition
CC(=O)NC(=O)c1ccccc1O	1.38% [at 42.5 µM]
COC(=O)[C@H]1[C@H]2C[C@@H]3c4[nH]c5cc(OC)ccc5c4CCN3C[C@H]2C[C@@H](OC(=O)COc2ccc(OC)cc2)[C@@H]1OC	4.38% [at 42.5 µM]
CCOC(=O)C1=C(C)NC(C)=C(C(=O)OC)C1c1cccc(Cl)c1Cl (stereo not given)	-7.74% [at 42.5 µM]
CCCCCCCC(=O)Oc1c(Br)cc(C#N)cc1Br	9.13%
CCNS(=O)(=O)c1ccc(C)cc1	9.26%
COc1ccccc1N1CCN(CC(O)COc2cc(OC)c(OC)c(OC)c2)CC1 (stereo not given)	-0.378% [at 42.5 µM]
CC(C)(Sc1cc(C(C)(C)C)c(O)c(C(C)(C)C)c1)Sc1cc(C(C)(C)C)c(O)c(C(C)(C)C)c1	-1.25% [at 42.5 µM]
CN(C)CCn1nnnc1SCC1=C(C(=O)O)N2C(=O)[C@@H](NC(=O)Cc3csc(N)n3)[C@H]2SC1	6.64% [at 42.5 µM]
N#CCc1ccccc1[N+](=O)[O-]	6.11%
CC(C)(O)c1ccccc1	0.519%
Clc1nnc(Cl)c2ccccc12	-0.0221%
CC(=O)c1ccc(Cl)c(Cl)c1Cl	2.15%
CCCCCCCCCCCCCCCCCC(=O)OCCCCCCCCCCCCCC(C)C	0.93%
C[N+]1(CC2COC(c3ccccc3)(c3ccccc3)O2)CCCCC1 (stereo not given)	7.28% [at 18.9 µM]
COc1ccc(-n2nc(C(F)F)cc2-c2ccc(S(C)=O)cc2)cc1 (stereo not given)	-8.8%
O=C(O)C1(C(=O)O)CCC1.[NH2-].[NH2-].[Pt+2]	3.74% [at 42.5 µM]
Oc1c(I)cc(I)c2cccnc12	-2.8% [at 42.5 µM]
O=C(CCCl)NCc1ccccc1	1.35% [at 42.5 µM]
CCOC(=O)C1=NN(c2ccc(Cl)cc2Cl)C(C)(C(=O)OCC)C1 (stereo not given)	4.69%
C=CC1CC2C=CC1C2 (stereo not given)	-13.9%

SMILES	activity change, negative = inhibition
C1=C\CC/C=C\CC/1	1.72%
CCCCCCCCCCCCCOP(=O)(O)O	-0.0746%
CCCCCCCCCCCCCCCCCCOCCO	-0.251% [at 18.9 µM]
CC1=NC(C)OC1C (stereo not given)	9.25%
Cc1ccc2ccccc2n1	2.66%
CCCCCC(C)N (stereo not given)	3.97% [at 42.5 µM]
Cn1c(=O)c2c(ncn2CC(=O)O)n(C)c1=O	-1.19% [at 42.5 µM]
C=CC(=O)OCC(O)COc1ccccc1 (stereo not given)	-3.04%
OCCN1C[C@H](O)[C@@H](O)[C@H](O)[C@H]1CO	11.5% [at 42.5 µM]
COc1ccc(N)c([N+](=O)[O-])c1	-9.31%
CN1CCCN=C1COC(=O)C(O)(c1ccccc1)C1CCCCC1 (stereo not given)	-3.05% [at 42.5 µM]
O=C(O)c1cc(O)c2c(c1)C(=O)c1cccc(O)c1C2=O	-1.92%
C#CCN[C@@H]1CCc2ccccc21	6.65% [at 42.5 µM]
NCc1ccco1	-4.12%
C[C@]12C=CC(=O)C=C1[C@@H](F)C[C@@H]1[C@@H]2[C@@H](O)C[C@@]2(C)[C@H]1CC[C@]2(O)C(=O)CO	-0.844% [at 42.5 µM]
CC(C)(C)N(CCO)CCO	3.11%
CCCCN(CCCC)CCCOC(=O)c1ccc(N)cc1	-7.08% [at 42.5 µM]
O=C(O)c1cccc(C(=O)O)n1	6.19%
N=C1N=C(N)c2ccccc21	4.83%
CCCCCCCCCCCCCCCCC(=O)O	-0.423% [at 42.5 µM]
